Test results: the supplement of paper PMC6555819

Assays:
Assay in all cases: PBM binding z-score (relative to random genomic background probes); higher = stronger binding; sequences stand for … in GC…GCGATTGACAGCGTAGAATGAAGG
[1] = system: FXR:RXRa (NR concentration 270 nM, RXRa partner concentration 90 nM)
In short: (§1)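 Custom Agilent 4×180K protein-binding microarrays carried double-stranded probes. Their 34-nt variable regions held direct-repeat seeds, single-nucleotide variants, half-site ablations and random human genomic background sequences. Arrays were incubated 1 h with ligand-free nuclear receptor dimers in PBS pH 7.4, 2% milk, 0.02% Triton X-100, 1 mM DTT, 0.2 mg/mL BSA and 0.4 mg/ml salmon testes DNA. Antibodies against each partner (one per run) detected binding, and scanned fluorescence was regression-normalized. Binding z-scores use random background probes as reference.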

[2] = system: LXRa:RXRa (NR concentration 270 nM, RXRa partner concentration 90 nM)
In short: as §1

[3] = system: LXRa homodimer (NR concentration 270 nM)
In short: as §1

[4] = system: LXRb:RXRa (NR concentration 270 nM, RXRa partner concentration 90 nM)
In short: as §1

[5] = system: LXRb homodimer (NR concentration 270 nM)
In short: as §1

[6] = system: PPARa:RXRa (NR concentration 270 nM, RXRa partner concentration 90 nM)
In short: as §1

[7] = system: PPARg:RXRa 270nM:90nM, anti-RXR (NR concentration 270 nM, RXRa partner concentration 90 nM)
In short: as §1

[8] = system: PPARg:RXRa 30nM:10nM, anti-RXR (NR concentration 30 nM, RXRa partner concentration 10 nM)
In short: as §1

[9] = system: PPARg:RXRa 90nM:30nM, anti-RXR (NR concentration 90 nM, RXRa partner concentration 30 nM)
In short: as §1

[10] = system: PPARg:RXRa DBDmut IVT, anti-RXR (DBD mutation: RXRa K156A/R161A, NR concentration 270 nM, RXRa partner concentration 90 nM)
In short: as §1

[11] = system: PPARg:RXRa IVT, anti-PPARg (NR concentration 270 nM, RXRa partner concentration 90 nM)
In short: as §1

[12] = system: PPARg DBDmut:RXRa IVT, anti-PPARg (DBD mutation: PPARg1 K132A/R137A, NR concentration 270 nM, RXRa partner concentration 90 nM)
In short: as §1

[13] = system: PPARg DBDmut IVT, anti-PPARg (DBD mutation: PPARg1 K132A/R137A, NR concentration 270 nM)
In short: as §1

[14] = system: PPARg homodimer (NR concentration 180 nM)
In short: as §1

[15] = system: PXR:RXRa (NR concentration 270 nM, RXRa partner concentration 90 nM)
In short: as §1

[16] = system: PXR homodimer (NR concentration 270 nM)
In short: as §1

[17] = system: RARa:RXR (NR concentration 270 nM, RXRa partner concentration 90 nM)
In short: as §1

[18] = system: RARa homodimer (NR concentration 270 nM)
In short: as §1

[19] = system: RARb:RXRa (NR concentration 270 nM, RXRa partner concentration 90 nM)
In short: as §1

[20] = system: PPARg:RXRa (NR concentration 180 nM, RXRa partner concentration 90 nM)
In short: as §1

Row | Sequence | PBM binding z-score [1] | PBM binding z-score [2] | PBM binding z-score [3] | PBM binding z-score [4] | PBM binding z-score [5] | PBM binding z-score [6] | PBM binding z-score [7] | PBM binding z-score [8] | PBM binding z-score [9] | PBM binding z-score [10] | PBM binding z-score [11] | PBM binding z-score [12] | PBM binding z-score [13] | PBM binding z-score [14] | PBM binding z-score [15] | PBM binding z-score [16] | PBM binding z-score [17] | PBM binding z-score [18] | PBM binding z-score [19] | PBM binding z-score [20]
1 | TGGCCTAGGTCATGGGCCAGTATACCACGCGAAC | 4.4 | 2.91 | -0.382 | 1.57 | -1.26 | 3.93 | 3.6 | 0.481 | 2.22 | 0.46 | 2.6 | 0.17 | -0.783 | 0.937 | 1.04 | -0.935 | 2.31 | -0.155 | 3.82 | –
2 | CCTACTGGGCCAAGCTCATTGATCAGTCAAAGCA | -0.645 | -0.823 | -0.557 | -0.699 | -1.01 | 0.0972 | 0.223 | -0.794 | -0.165 | 4.44 | 2.91 | -0.901 | -1.44 | -0.727 | -0.626 | -0.809 | -0.399 | -1.2 | -0.112 | –
3 | CAAACTAGGTCAAAGGTCAAAGACGAGCCAACCA | 8.68 | 7.43 | 5.15 | 7.3 | 2.82 | 7.71 | 11.5 | 15.4 | 14.3 | 8.8 | 9.63 | 6.19 | 7.03 | 8.08 | 7.17 | 1.87 | 9.19 | 4.59 | 5.96 | –
4 | ATCTCTAGGTCAAAGTTCAGTGAATCCCGAGGAT | 5.79 | 6.34 | 6.95 | 4.67 | 3.69 | 6.3 | 9.63 | 10.4 | 10.7 | 6.47 | 6.91 | 3.49 | 3.22 | 3.06 | 5.29 | 2.76 | 6.71 | 1.52 | 4.58 | –
5 | CCAGACAGGTGAAAGGTCACTCAGTCTGGTACGC | 5.43 | 5.49 | 2.57 | 4.91 | 0.389 | 6.31 | 8.84 | 7.76 | 8.99 | 2.78 | 5.19 | 0.814 | 0.242 | 3.92 | 5.74 | 1.88 | – | 1.75 | 4.91 | –
6 | CGTCCAAGGTCAAGGTCACTGAAAGAGACTCGAA | 8.15 | 6.19 | 2.24 | 5.23 | 0.938 | – | 6.98 | 4.14 | 5.87 | 3.94 | 5.37 | 1.81 | 0.436 | 3.85 | 5.68 | 1.6 | 6.16 | 1.64 | – | 7.36
7 | GCTTCCGGGTCAAAGGTTATAGCATGAATAGAAT | 7.32 | 5.48 | 0.542 | 5.76 | 0.776 | 6.97 | 9.9 | 10.7 | 11.4 | 6.02 | 6.82 | 2.92 | 1.77 | 4.67 | – | 0.927 | 8.48 | 0.795 | 4.45 | –
8 | TCATATAGGTTAAAGGTGAAAGTCGGTGTGGTAA | 4.54 | 4.09 | 0.882 | 3.59 | 0.683 | 6.28 | 9.55 | 10.5 | 11.5 | 6.74 | 6.73 | 2.27 | 1.26 | 3.22 | 3.73 | 0.749 | 6.33 | 2.29 | 2.9 | –
9 | AGACAAAGTTCAGGACGAGGTAACGTAAAGCACG | 4.35 | 3.92 | 0.814 | 1.95 | -0.0251 | – | 2.93 | 1 | 1.97 | -0.362 | 0.619 | 0.472 | 0.977 | 1.38 | 3.02 | 0.806 | 3.06 | 0.776 | 4.18 | 2.53
10 | CGTCCAAGGTCAAAGGTCACTGAAGAGATGACGG | 8.77 | 7.26 | 4.53 | 7.05 | 2.19 | 7.23 | 9.43 | 11 | 11.1 | 4.24 | 6.37 | 2.37 | 1.21 | 2.49 | – | 2.15 | 9 | 3.47 | 5.96 | –
11 | TAGCCTAGGTGATTGGGCCAGTATAGTACGCATC | -0.581 | -0.692 | -0.293 | -0.59 | -0.51 | -0.146 | -0.141 | -0.21 | -0.578 | 0.598 | 1.35 | -0.207 | -0.683 | -0.347 | -0.55 | -0.684 | -0.276 | -0.504 | -0.13 | –
12 | CAAAATAGGTCAAGGTCAAAGTCGGTTTGTGCCA | 7.38 | 5.98 | 4.65 | 5.22 | 2.2 | – | 7.46 | 5.59 | 7.54 | 7.7 | 8.26 | 1.72 | 1.63 | 4.28 | 5.51 | 2.04 | 5.42 | 1.28 | – | 8.81
13 | CAAACTAGGTCAAAGGTCAAGGTCGAGCCAACCA | 8.28 | 7.09 | 5.12 | 6.8 | 2.23 | 7.68 | 11.5 | 15.3 | 14.1 | 9.03 | 9.29 | 6.79 | 5.8 | 7.67 | 7.26 | 1.52 | 8.89 | 3.88 | 5.76 | –
14 | AGAATGGGGTTAAGATCAGGGAAACAGAATACAT | 4.23 | 3.54 | 0.59 | 4.19 | 2.1 | 5.62 | 4.5 | 2.12 | 3.37 | 3.55 | 3.66 | 1.77 | 1.97 | 2.18 | 2.98 | 2.24 | 3.46 | 1.79 | 2.47 | –
